Drawing on PubChem BioAssay (NCI), this text covers growth for 15 compounds.

Some test systems named below: HT29 colon; SNB-75 CNS; SNB-19 CNS; SK-MEL-5 melanoma; UACC-62 melanoma; LOX IMVI melanoma; SK-MEL-28 melanoma; PC-3 prostate; U251 CNS; SK-MEL-2 melanoma.
Test in all cases: NCI-60 one-dose screen, 48 h (100 = growth as untreated, 0 = no growth, -100 = all killed)
Common to all, as to details: 10 µM unless noted

The panel holds about 83,000 compounds, 20% with a hit somewhere; the sample as a whole holds those more often.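 The test compound was applied at a single concentration to cells in 96-well plates for 48 hours, and percent growth was recorded.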 Unmarked numbers belong to inactive results. Active and inactive are the calls of the source. The calls were made as follows: active = growth percent below 10; inactive = the rest.

Consider `ClC1=C(Cl)C(=C2C(Cl)=C(Cl)C(Cl)=C2Cl)C(Cl)=C1Cl`, for which the growth in the test with HT29 colon is 96.2%; in the test with SNB-75 CNS it was 94.4%; in the test with SNB-19 CNS, 105%; with SK-MEL-5 melanoma it was 103%; with UACC-62 melanoma, 99.3%; in the test with LOX IMVI melanoma it was 97.9%. For the same compound, the growth in the test with SK-MEL-28 melanoma was 111%.
As for `Nc1ccc(C2=NN(c3ccccc3)C(c3ccc(Cl)cc3)C2)cc1` (stereo not drawn), the growth was 19.5% in the test with HT29 colon; 72.8% in the test with SNB-75 CNS; 78.1% with SNB-19 CNS; 80.9% in the test on PC-3 prostate; 89.5% with UACC-62 melanoma; 105% in the test with SK-MEL-28 melanoma.
As for `CN1CCN(Cc2ccc(NC(=O)c3[nH]ncc3Nc3ccnc4ccnn34)cc2)CC1`, the growth was 67% with HT29 colon; 63.2% with SNB-75 CNS; 62% in the test with U251 CNS; 55.9% with PC-3 prostate; 71.6% in the test with SK-MEL-5 melanoma; 67.7% in the test on UACC-62 melanoma. The growth in the test with LOX IMVI melanoma was 24.1%; in the test with SK-MEL-28 melanoma, 65.6%; in the test with SK-MEL-2 melanoma, 60.6%.
As to `COC1CC2CCC(C)C(O)(O2)C(=O)C(=O)N2CCCCC2C(=O)OC(C(C)CC2CCC(O)C(OC)C2)CC(=O)C(C)C=C(C)C(O)C(OC)C(=O)C(C)CC(C)/C=C/C=C/C=C1C` (stereo not drawn), the growth in the test on HT29 colon is 43.7%; in the test with SNB-75 CNS, 13.5%; in the test on SNB-19 CNS it was 38.1%; with PC-3 prostate, 31.3%; in the test on UACC-62 melanoma, 36.5%; in the test with LOX IMVI melanoma it was 39%. Also, the growth with SK-MEL-28 melanoma was 54.1%; in the test with SK-MEL-2 melanoma, 35.9%.
`CCCCCCCCCCCCNc1ncnc2[nH]ncc12`: the growth in the test on HT29 colon is 97.9%; in the test on SNB-75 CNS it was 105%; in the test on U251 CNS, 87.7%; in the test on PC-3 prostate, 69.7%; in the test on SK-MEL-5 melanoma, 36.1%; with UACC-62 melanoma it was 57.1%. In addition, the values for the growth in the test with LOX IMVI melanoma, in the test on SK-MEL-28 melanoma and with SK-MEL-2 melanoma were 44.6%, 100% and 85.9%, respectively.
On to `CCCC[N+](CCCC)=c1ccc2nc3c(C)cc(N(CC)CC)cc3sc-2c1`, for which the growth in the test with HT29 colon is -68.6% (active); with SNB-75 CNS it was -0.166% (active); in the test on U251 CNS it was -11.3% (active); in the test on PC-3 prostate, -13.9% (active); in the test on SK-MEL-5 melanoma, -96.9% (active); in the test with UACC-62 melanoma, -35.7% (active). Besides, the growth in the test with LOX IMVI melanoma is -70.4% (active); in the test with SK-MEL-28 melanoma, -2.53% (active).
On to `Cc1cc2c(cc1C)Nc1sc(NC(=O)CN3CCN(C)CC3)nc1C(=O)N2`, for which the growth with HT29 colon was 99.8%; with SNB-75 CNS, 104%; with SNB-19 CNS, 96.6%; in the test on PC-3 prostate it was 101%; in the test with UACC-62 melanoma it was 105%; with SK-MEL-28 melanoma, 108%.
As to `O=C(Nc1ccc(Cl)cc1)Nc1ccc(Oc2nncc3ccccc23)cc1`, the growth in the test with HT29 colon was 0.517% (active); in the test with SNB-75 CNS, -3.13% (active); in the test on U251 CNS it was -31.1% (active); with PC-3 prostate, -29% (active); in the test with SK-MEL-5 melanoma, -43.3% (active); in the test with UACC-62 melanoma it was -14.3% (active). Moreover, the growth is -77.3% (active) with LOX IMVI melanoma and -31.6% (active) in the test on SK-MEL-28 melanoma.
For `COc1ccc2c(c1)C(=O)c1c-2c(=O)n(CCCCCCC(=O)NO)c2ccccc12`, the growth with HT29 colon was 3.51% (active); with SNB-75 CNS, 29.7%; in the test on U251 CNS, -58.8% (active); in the test with PC-3 prostate, -8.27% (active); with SK-MEL-5 melanoma it was -85.7% (active); in the test with UACC-62 melanoma, -55.5% (active). Further, the growth is -82% (active) in the test on LOX IMVI melanoma, -18% (active) in the test with SK-MEL-28 melanoma and 10.4% in the test with SK-MEL-2 melanoma.
With `O=C(C=C=Nc1ccccc1)C(=O)N=C=Cc1ccccc1`, the growth in the test on HT29 colon is 52.1%; in the test with SNB-75 CNS, 75.8%; in the test on SNB-19 CNS it was 92.3%; in the test with SK-MEL-5 melanoma it was 74.3%; in the test on UACC-62 melanoma it was 67%; in the test with LOX IMVI melanoma, -47.5% (active). The growth was 68.2% in the test with SK-MEL-28 melanoma and 49.2% in the test with SK-MEL-2 melanoma.
For `CC(=O)c1cc(C(=O)c2ccc3c(c2)Sc2ccccc2N3)c2c(C)cc(C)cn12`, the growth in the test on HT29 colon is -15% (active); in the test with SNB-75 CNS, -2.02% (active); with SNB-19 CNS, 36.5%; in the test with SK-MEL-5 melanoma, -36.5% (active); in the test with UACC-62 melanoma it was 23.1%; in the test on LOX IMVI melanoma it was 16.6%. The results for the growth in the test on SK-MEL-28 melanoma and in the test on SK-MEL-2 melanoma were 40.4% and 26.3%, respectively.
As to `CSc1nnc(C2=CC(=O)c3ccccc3C2=O)n1-c1ccccc1`, the growth with HT29 colon was 110%; in the test on SNB-75 CNS it was 74.8%; in the test with SNB-19 CNS, 91.5%; in the test with PC-3 prostate it was 86.7%; with UACC-62 melanoma, 84.1%; in the test with SK-MEL-28 melanoma, 105%.
On to `CCN1CCN(c2cc(-c3cn[nH]c3-c3cc(C)cc(OC)c3)nc(-c3cccnc3)n2)CC1`, for which the growth was 33.4% with HT29 colon; 75.9% in the test with SNB-75 CNS; 48.3% in the test with U251 CNS; 100% in the test on PC-3 prostate; 81.9% in the test on SK-MEL-5 melanoma; 102% in the test with UACC-62 melanoma. The growth was 56.7% with LOX IMVI melanoma, 87.4% with SK-MEL-28 melanoma and 93.6% in the test with SK-MEL-2 melanoma.
On to `Cc1ccc(NC(=O)Nc2ccc(-c3cccnc3)cc2N2CCC(CO)CC2)cc1`, for which the growth with HT29 colon was 5.68% (active); in the test with SNB-75 CNS, 15.3%; in the test with U251 CNS, 11.3%; with PC-3 prostate, 51.8%; in the test with SK-MEL-5 melanoma it was -46.1% (active); with UACC-62 melanoma it was 4.73% (active). The growth with LOX IMVI melanoma is 33.3%; in the test on SK-MEL-28 melanoma it was 9.36% (active); with SK-MEL-2 melanoma, 33.7%.
Turning to `COc1ccc(/C=C2\COc3ccc(O)c(O)c3C2=O)cc1OC`, the growth with HT29 colon was 8.1% (active); in the test on SNB-75 CNS it was 42.1%; in the test with SNB-19 CNS, 22.4%; with PC-3 prostate, 11.7%; with UACC-62 melanoma, -29.4% (active); in the test on LOX IMVI melanoma, -68% (active). The figures for the growth in the test on SK-MEL-28 melanoma and in the test with SK-MEL-2 melanoma were 57.2% and 76%, respectively.
